# Experimental data as given in PubChem BioAssay (Tox21).
# Records with an inconclusive call do not appear. Entries that show only a call come without a potency. A number with no mark means an inactive call. Active and inactive are the calls of the source. Unless noted, calls follow the shape of the dose curve; as a rule, active = well fitted curve in the direction sought with a large enough effect in the repeat runs; inconclusive = weak or mixed curves; inactive = no such curve, though single readings can be large; an effect the other way counts as inactive or inconclusive.
# Columns and labels:
# [1] = qHTS assay to identify small molecule antagonists of the estrogen receptor alpha (ER-alpha) signaling pathway - cell viability counter screen (AID 743074; calls by dose curve;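 also: HEK293 cells carrying ER-alpha-UAS-bla reporter stimulated with 17beta-estradiol; nearly all actives have a fitted effect of over 45% in size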; also: potency is read from the fitted curve at half-maximal effect); conditions: ERalpha-bla HEK293 viability, CellTiter-Glo luminescence, 18 h; series mostly up to 69.4 µM
# Aromatase (Homo sapiens) = Aromatase (Homo sapiens) (UniProt P11511); experiment: qHTS assay to identify aromatase inhibitors (AID 743083); conditions: MCF-7 aro ERE, testosterone-driven ERE luciferase, 24 h; series mostly up to 70.3 µM; also: nearly all actives have a fitted effect of over 55% in size; also: potency is read from the fitted curve at half-maximal effect
# Chain of Aromatase (Homo sapiens) (P11511 whole entry, looked up): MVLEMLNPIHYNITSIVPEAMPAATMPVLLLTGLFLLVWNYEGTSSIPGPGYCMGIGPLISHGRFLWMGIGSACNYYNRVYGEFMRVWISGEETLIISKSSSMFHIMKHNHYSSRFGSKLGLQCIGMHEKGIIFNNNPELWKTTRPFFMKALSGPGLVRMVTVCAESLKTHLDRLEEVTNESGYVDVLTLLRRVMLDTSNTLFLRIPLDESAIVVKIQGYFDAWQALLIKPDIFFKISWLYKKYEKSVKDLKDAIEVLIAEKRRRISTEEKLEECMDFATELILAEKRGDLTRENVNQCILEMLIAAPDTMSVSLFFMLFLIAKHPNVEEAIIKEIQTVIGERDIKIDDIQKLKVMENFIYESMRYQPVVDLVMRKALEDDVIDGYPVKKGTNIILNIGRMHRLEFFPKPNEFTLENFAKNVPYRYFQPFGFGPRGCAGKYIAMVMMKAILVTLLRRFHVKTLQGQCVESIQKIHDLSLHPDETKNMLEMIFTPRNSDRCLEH
# [2] = qHTS assay to identify small molecule that activate the aryl hydrocarbon receptor (AhR) signaling pathway - cell viability counter screen (AID 743086); conditions: HepG2-AhR-luc viability, CellTiter-Fluor, 24 h; series mostly up to 70.3 µM; also: nearly all actives have a fitted effect of over 45% in size; also: potency is read from the fitted curve at half-maximal effect
# In short: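 Cytotoxicity counter screen: CellTiter-Fluor signal (30 min, 37 C) in 4000 HepG2 cells/well carrying the DRE-luciferase reporter, following 24 h compound exposure at 37 C.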
# [3] = target: Peroxisome proliferator-activated receptor gamma (Homo sapiens) (UniProt P37231); experiment: qHTS assay to identify small molecule agonists of the peroxisome proliferator-activated receptor gamma (PPARg) signaling pathway (AID 743094; active = well fitted activation curve with a large enough effect in the signal ratio in the repeat runs, not every such curve was filed as active; the % refers to the signal ratio); conditions: HEK293H PPARg-UAS-bla, beta-lactamase FRET ratio, 17 h; series mostly up to 57 µM
# Chain of Peroxisome proliferator-activated receptor gamma (Homo sapiens) (P37231 whole entry, looked up): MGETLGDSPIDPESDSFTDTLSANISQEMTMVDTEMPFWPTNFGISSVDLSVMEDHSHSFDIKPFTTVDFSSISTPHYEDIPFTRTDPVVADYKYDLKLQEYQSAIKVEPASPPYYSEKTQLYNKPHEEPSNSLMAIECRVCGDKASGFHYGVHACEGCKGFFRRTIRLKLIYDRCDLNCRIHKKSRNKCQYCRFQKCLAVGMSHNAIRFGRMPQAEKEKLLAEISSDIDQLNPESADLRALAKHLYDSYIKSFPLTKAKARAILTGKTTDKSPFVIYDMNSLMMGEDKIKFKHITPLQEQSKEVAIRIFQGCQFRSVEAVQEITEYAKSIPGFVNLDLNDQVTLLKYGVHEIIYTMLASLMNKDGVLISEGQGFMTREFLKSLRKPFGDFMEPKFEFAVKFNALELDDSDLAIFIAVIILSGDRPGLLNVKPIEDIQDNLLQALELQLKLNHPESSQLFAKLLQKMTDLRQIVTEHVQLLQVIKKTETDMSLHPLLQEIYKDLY
# In short: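 Quantitative HTS agonist mode: stable HEK293H line with UAS-beta-lactamase reporter under PPARg control, 17 h compound exposure at 37C, fluorescence after 1 h FRET substrate loading at room temperature.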
# [4] = qHTS assay to identify small molecule antagonists of the peroxisome proliferator-activated receptor gamma (PPARg) signaling pathway - cell viability counter screen (AID 743194); conditions: PPARg-bla HEK293H viability, CellTiter-Glo luminescence, 17 h, co-treated with 50 nM rosiglitazone; series mostly up to 62.6 µM; also: nearly all actives have a fitted effect of over 55% in size; also: potency is read from the fitted curve at half-maximal effect
# In short: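 Viability was measured as CellTiter-Glo luminescence in GeneBLAzer PPARg UAS-bla HEK293H cells. These cells had been exposed 17 h at 37 C to compounds together with rosiglitazone at 50 nM final, with the beta-lactamase readout taken in the same wells.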
# [5] = qHTS assay for small molecule agonists of the antioxidant response element (ARE) signaling pathway - cell viability counter screen (AID 743203; calls by dose curve; also: nearly all actives have a fitted effect of over 55% in size; also: potency is read from the fitted curve at half-maximal effect); conditions: ARE-bla HepG2 viability, CellTiter-Glo luminescence, 16 h; series mostly up to 73.3 µM
# In short: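 Seeded at 2,000 cells/well, ARE-bla HepG2 cells were incubated 5 hrs before compound addition. After 16 hrs of treatment at 37C with 5% CO2, CellTiter-Glo reagent was added and luminescence read 30 min later.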
# [6] = qHTS assay for small molecule activators of the heat shock response signaling pathway - cell viability counter screen (AID 743209); conditions: HSE-bla HeLa viability, CellTiter-Glo luminescence, 5 h; series mostly up to 62.6 µM; also: nearly all actives have a fitted effect of over 50% in size; also: potency is read from the fitted curve at half-maximal effect
# In short: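 First, HSE-bla HeLa cells were seeded at 1500 cells/well and kept overnight at 37 C. Next, compounds were pinned in and incubated 5 h. After the FRET substrate step, CellTiter-Glo was added and luminescence read 30 min later.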
# [7] = target: Estrogen receptor (Homo sapiens) (UniProt P03372); experiment: qHTS assay to identify small molecule agonists of the estrogen receptor alpha (ER-alpha) signaling pathway (AID 743075; calls by dose curve); conditions: HEK293 ER-alpha-UAS-bla, beta-lactamase FRET ratio, 18 h; activation: at 70.1 µM (top of the series)
# Chain of Estrogen receptor (Homo sapiens) (P03372 whole entry, looked up): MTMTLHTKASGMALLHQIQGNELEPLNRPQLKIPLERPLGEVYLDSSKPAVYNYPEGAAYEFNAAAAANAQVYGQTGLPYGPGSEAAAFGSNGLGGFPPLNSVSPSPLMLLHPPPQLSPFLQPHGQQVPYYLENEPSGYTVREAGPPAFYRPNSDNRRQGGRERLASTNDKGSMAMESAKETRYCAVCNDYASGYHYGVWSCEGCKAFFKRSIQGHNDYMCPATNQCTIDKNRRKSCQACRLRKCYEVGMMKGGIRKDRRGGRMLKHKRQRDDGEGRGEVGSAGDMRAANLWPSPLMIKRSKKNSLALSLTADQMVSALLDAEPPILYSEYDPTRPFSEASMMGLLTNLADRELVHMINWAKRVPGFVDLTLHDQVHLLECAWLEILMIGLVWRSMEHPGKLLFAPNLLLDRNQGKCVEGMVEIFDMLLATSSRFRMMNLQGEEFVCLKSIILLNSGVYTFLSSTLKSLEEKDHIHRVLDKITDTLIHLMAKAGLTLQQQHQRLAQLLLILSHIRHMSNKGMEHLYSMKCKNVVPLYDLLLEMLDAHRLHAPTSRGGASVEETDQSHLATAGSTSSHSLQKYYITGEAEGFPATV
# [8] = target: Estrogen receptor (Homo sapiens) (UniProt P03372); experiment: qHTS assay to identify small molecule agonists of the estrogen receptor alpha (ER-alpha) signaling pathway using the BG1 cell line (AID 743079); conditions: BG1Luc4E2 cells, ERE-luciferase agonist, 22 h; also: nearly all actives have a fitted effect of over 20% in size
# [9] = qHTS assay to identify small molecule antagonists of the estrogen receptor alpha (ER-alpha) signaling pathway using the BG1 cell line - cell viability counter screen (AID 743081); conditions: BG1Luc4E2 viability, CellTiter-Fluor, 22 h; series mostly up to 70.3 µM;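 also: compound given together with 17beta-estradiol as the ER stimulus; nearly all actives have a fitted effect of over 45% in size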; also: potency is read from the fitted curve at half-maximal effect
# [10] = qHTS assay to identify aromatase inhibitors - cell viability counter screen (AID 743084); conditions: MCF-7 aro ERE viability, CellTiter-Fluor, 24 h; series mostly up to 70.3 µM;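 also: cells stimulated with testosterone during compound exposure; nearly all actives have a fitted effect of over 55% in size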; also: potency is read from the fitted curve at half-maximal effect
# [11] = target: Aryl hydrocarbon receptor (Homo sapiens) (UniProt P35869); experiment: qHTS assay to identify small molecule that activate the aryl hydrocarbon receptor (AhR) signaling pathway (AID 743085); conditions: HepG2 AhR-luc (HG2L7.5c1), luciferase, 24 h; series mostly up to 70.3 µM; also: nearly all actives have a fitted effect of over 15% in size; also: potency is read from the fitted curve at half-maximal effect;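 as to activation: HG2L7.5c1 human HepG2 liver cells with stably integrated DRE-driven firefly reporter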
# Chain of Aryl hydrocarbon receptor (Homo sapiens) (P35869 whole entry, looked up): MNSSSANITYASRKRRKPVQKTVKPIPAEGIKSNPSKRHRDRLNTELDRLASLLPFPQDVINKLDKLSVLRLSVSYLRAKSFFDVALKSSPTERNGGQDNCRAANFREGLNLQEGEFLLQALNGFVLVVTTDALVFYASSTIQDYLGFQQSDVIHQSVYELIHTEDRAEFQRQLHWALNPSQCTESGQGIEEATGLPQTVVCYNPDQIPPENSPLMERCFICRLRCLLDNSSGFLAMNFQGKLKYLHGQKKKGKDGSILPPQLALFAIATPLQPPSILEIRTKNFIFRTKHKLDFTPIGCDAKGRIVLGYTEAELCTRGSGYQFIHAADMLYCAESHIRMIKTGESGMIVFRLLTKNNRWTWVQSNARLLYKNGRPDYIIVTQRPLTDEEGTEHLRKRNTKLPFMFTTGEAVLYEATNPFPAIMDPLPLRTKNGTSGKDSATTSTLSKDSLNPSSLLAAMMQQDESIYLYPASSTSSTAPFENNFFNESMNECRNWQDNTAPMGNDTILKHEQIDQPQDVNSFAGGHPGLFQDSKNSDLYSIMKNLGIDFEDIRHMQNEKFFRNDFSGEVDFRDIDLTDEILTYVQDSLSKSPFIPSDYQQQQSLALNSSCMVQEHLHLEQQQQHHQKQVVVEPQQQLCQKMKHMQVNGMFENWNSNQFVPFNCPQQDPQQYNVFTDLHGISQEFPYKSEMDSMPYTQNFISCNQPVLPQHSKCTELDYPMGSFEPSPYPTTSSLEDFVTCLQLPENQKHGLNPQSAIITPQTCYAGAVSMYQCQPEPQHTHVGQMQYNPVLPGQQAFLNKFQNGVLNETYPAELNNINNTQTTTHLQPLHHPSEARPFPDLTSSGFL
# In short: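 Reporter assay in engineered HepG2 line HG2L7.5c1, whose plasmid carries twenty dioxin responsive elements upstream of firefly luciferase. Treatment lasted 24 h at 37C; ONE-Glo luminescence gauged induction.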
# [12] = target: Peroxisome proliferator-activated receptor gamma (Homo sapiens) (UniProt P37231); experiment: qHTS assay to identify small molecule antagonists of the peroxisome proliferator-activated receptor gamma (PPARg) signaling pathway (AID 743191; calls by dose curve; also: nearly all actives have a fitted effect of over 30% in size; also: potency is read from the fitted curve at half-maximal effect); conditions: HEK293H PPARg-UAS-bla, beta-lactamase ratio, antagonist, 17 h; series mostly up to 62.6 µM
# In short: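 Beta-lactamase reporter under UAS control in HEK293H PPARg-bla cells; compound treatment 17 h at 37C. Read-out: fluorescence intensity after 1 h room-temperature incubation with LiveBLAzer B/G FRET substrate.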
# [13] = qHTS assay for small molecule agonists of the antioxidant response element (ARE) signaling pathway (AID 743202; active = well fitted activation curve with a large enough effect in the signal ratio in the repeat runs, not every such curve was filed as active; the % refers to the signal ratio; also: potency is read from the fitted curve at half-maximal effect); conditions: HepG2 ARE-bla reporter, beta-lactamase FRET, 16 h; series mostly up to 73.3 µM
# In short: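 An ARE-responsive beta-lactamase gene stably integrated in HepG2 cells serves as reporter. After 5 h plating and 16 h compound incubation at 37 C, fluorescence of the B/G FRET substrate was measured.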
# [14] = qHTS assay for small molecule activators of the heat shock response signaling pathway (AID 743210; active = well fitted activation curve with a large enough effect in the signal ratio in the repeat runs, with a control signal flat, not every such curve was filed as active; the % refers to the signal ratio;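 also: HeLa cells with beta-lactamase reporter driven by heat shock elements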); conditions: HeLa HSE-bla reporter, beta-lactamase ratio, 5 h; series mostly up to 62.6 µM
# In short: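 In HSE-bla HeLa cells, 5 h compound incubation (37 C) precedes addition of LiveBLAzer B/G substrate; after 2.5 h at room temperature, fluorescence intensity indicates reporter induction.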
# [15] = target: Estrogen receptor (Homo sapiens) (UniProt P03372); experiment: qHTS assay to identify small molecule antagonists of the estrogen receptor alpha (ER-alpha) signaling pathway (AID 743069; active = well fitted curve in the direction sought with a large enough effect in the signal ratio in the repeat runs, not every such curve was filed as active; the % refers to the signal ratio; also: potency is read from the fitted curve at half-maximal effect); conditions: HEK293 ER-alpha-UAS-bla, beta-lactamase ratio, antagonist mode; series mostly up to 69.4 µM
# In short: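 Compound effects are measured against 17beta-estradiol stimulation in HEK293 cells with a UAS-controlled beta-lactamase reporter for ER-alpha. Exposure lasts 18 hr at 37C; LiveBLAzer B/G FRET substrate follows for 2 hr at room temperature.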
# [16] = qHTS assay to identify small molecule antagonists of the estrogen receptor alpha (ER-alpha) signaling pathway using the BG1 cell line (AID 743080; calls by dose curve;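 also: BG1 cells stimulated with 17beta-estradiol alongside compound; nearly all actives have a fitted effect of over 25% in size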; also: potency is read from the fitted curve at half-maximal effect); conditions: BG1Luc4E2 ERE-luciferase antagonist mode, luminescence; series mostly up to 70.3 µM
# In short: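 Quantitative HTS on the Tox21 10K library: BG1 cells with endogenous ER-alpha and ERE-luciferase reporter, 17beta-estradiol stimulation, 21.5 h compound exposure, luminescence endpoint with parallel fluorescence cytotoxicity counter-read.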
structure (smiles),measurement,setting,value
CCCCCCCCNC(C)C(O)c1ccc(SC(C)C)cc1 (centres undefined),Potency,[1],9.52 µM (active)
same,Potency,Aromatase (Homo sapiens),29.8 µM (active)
same,Potency,[2],23.7 µM (active)
same,Potency,[3],inactive
same,Potency,[4],23.7 µM (active)
same,Potency,[5],16.8 µM (active)
same,Potency,[6],18.8 µM (active)
Fc1ccc(C(c2ccc(F)cc2)N2CCN(C/C=C/c3ccccc3)CC2)cc1,Potency,[1],inactive
same,Potency,[7],inactive
same,activation,[8]; at 70.3 µM (top of the series),-22.9%
same,Potency,[9],inactive
same,Potency,Aromatase (Homo sapiens),inactive
same,Potency,[10],inactive
same,Potency,[11],inactive
same,Potency,[2],inactive
same,Potency,[12],inactive
NC(=O)C1(N2CCCCC2)CCN(CCCN2c3ccccc3CCc3ccc(Cl)cc32)CC1,Potency,[4],29.8 µM (active)
same,Potency,[5],16.8 µM (active)
CC(C)(C)C1CCC(CC2=C(O)c3ccccc3C(=O)C2=O)CC1 (centres undefined),Potency,[13],2.11 µM (active)
same,Potency,[5],inactive
same,Potency,[6],inactive
same,Potency,[14],inactive
CN(C/C=C/C#CC(C)(C)C)Cc1cccc2ccccc12,Potency,[1],inactive
same,Potency,[9],inactive
same,Potency,Aromatase (Homo sapiens),inactive
same,Potency,[10],inactive
same,Potency,[11],inactive
same,Potency,[2],inactive
same,Potency,[3],inactive
same,Potency,[12],inactive
same,Potency,[4],inactive
same,Potency,[5],inactive
same,Potency,[6],inactive
same,Potency,[14],inactive
CCC(CN)=C(c1ccccc1)c1ccccc1,Potency,[4],inactive
same,Potency,[13],inactive
same,Potency,[5],inactive
same,Potency,[6],inactive
same,Potency,[14],inactive
CCCCCOc1ccccc1/C(=C\SC)n1ccnc1,Potency,[12],29.8 µM (active)
same,Potency,[4],inactive
same,Potency,[5],inactive
same,Potency,[6],inactive
O=c1[nH]sc2cc(Cl)ccc12,Potency,[4],inactive
CSc1ccc(C(=O)c2[nH]c(=O)[nH]c2C)cc1,Potency,[15],inactive
same,Potency,[1],inactive
same,Potency,[7],inactive
same,Potency,[9],inactive
same,Potency,Aromatase (Homo sapiens),inactive
same,Potency,[10],inactive
same,Potency,[11],inactive
same,Potency,[2],inactive
same,Potency,[4],inactive
same,Potency,[13],inactive
same,Potency,[5],inactive
same,Potency,[6],inactive
same,Potency,[14],inactive
CCCCCCCC[N+](CCCCCCCC)(CCCCCCCC)CCCCCCCC,Potency,[15],38.8 µM [cytotoxic] (active)
same,Potency,[1],15.5 µM (active)
same,Potency,[16],1.72 µM (active)
same,Potency,[9],24.3 µM (active)
same,Potency,Aromatase (Homo sapiens),2.16 µM (active)
same,Potency,[10],21.6 µM (active)
same,Potency,[11],inactive
same,Potency,[2],43.2 µM (active)
same,Potency,[5],13.7 µM (active)
same,Potency,[6],4.89 µM (active)
CCN(CC)CCCC(C)Nc1c2ccc(Cl)cc2nc2ccc(OC)cc12 (centres undefined),Potency,[1],inactive
same,Potency,Aromatase (Homo sapiens),inactive
same,Potency,[10],inactive
same,Potency,[11],9.44 µM (active)
same,Potency,[2],inactive
same,Potency,[5],7.5 µM (active)
same,Potency,[6],inactive
Cc1cc(O)c2ccccc2c1O,Potency,[15],inactive
same,Potency,[1],inactive
same,activation,[8]; at 70.3 µM (top of the series),-13.8%
same,Potency,[9],inactive
same,Potency,Aromatase (Homo sapiens),inactive
same,Potency,[10],inactive
same,Potency,[11],9.44 µM (active)
same,Potency,[3],inactive
same,Potency,[4],10.6 µM (active)
same,Potency,[5],13.3 µM (active)
same,Potency,[6],9.44 µM (active)
C/C(=C(/OCCOc1ccc(Cl)cc1)c1ccc(Cl)cc1Cl)n1ccnc1,Potency,[12],inactive
same,Potency,[5],42.2 µM (active)
same,Potency,[6],inactive
CN(C)[C@@H]1C(=O)C(C(N)=O)=C(O)[C@@]2(O)C(=O)C3=C(O)c4c(O)cccc4C[C@H]3C[C@@H]12,Potency,[4],inactive
same,Potency,[5],inactive
same,Potency,[6],inactive
O=C(Nc1ccc(Oc2ccc(Cl)cc2)c(Cl)c1)c1cc(I)cc(I)c1O,Potency,[1],6.01 µM (active)
same,Potency,[9],inactive
same,Potency,Aromatase (Homo sapiens),inactive
same,Potency,[10],inactive
same,Potency,[2],inactive
same,Potency,[3],inactive
same,Potency,[4],5.31 µM (active)
CC[C@@]1(O)C(=O)OCc2c1cc1n(c2=O)Cc2c-1nc1ccccc1c2/C=N/OC(C)(C)C,Potency,[5],0.335 µM (active)
same,Potency,[6],0.473 µM (active)
COC(=O)C1=C(C)NC(C)=C(C(=O)OCCc2ccc(N3CCN(C(c4ccccc4)c4ccccc4)CC3)cc2)C1c1cccc([N+](=O)[O-])c1 (centres undefined),Potency,[5],inactive
same,Potency,[6],inactive
CCC1OCC(COc2ccc(Oc3ccccc3)cc2)O1 (centres undefined),Potency,[1],inactive
same,Potency,[9],inactive
same,Potency,Aromatase (Homo sapiens),inactive
same,Potency,[10],inactive
same,Potency,[2],inactive
same,Potency,[3],inactive
same,Potency,[12],inactive
same,Potency,[13],61.1 µM (active)
same,Potency,[5],inactive
CC(NN)c1ccccc1 (centres undefined),Potency,[1],inactive
same,Potency,[16],inactive
same,Potency,[9],inactive
same,Potency,Aromatase (Homo sapiens),inactive
same,Potency,[10],inactive
same,Potency,[2],inactive
same,Potency,[3],inactive
same,Potency,[12],inactive
same,Potency,[4],inactive
same,Potency,[13],inactive
same,Potency,[5],inactive
same,Potency,[6],inactive
same,Potency,[14],inactive
O=C(Nc1cccc(Cl)c1)OCC#CCCl,Potency,[7],inactive
same,Potency,Aromatase (Homo sapiens),21.7 µM (active)
same,Potency,[10],24.3 µM (active)
same,Potency,[11],inactive
same,Potency,[2],27.3 µM (active)
same,Potency,[4],24.5 µM (active)
same,Potency,[5],54.5 µM (active)
same,Potency,[6],19.5 µM (active)
Cc1onc(-c2ccccc2Cl)c1C(=O)N[C@@H]1C(=O)N2[C@@H]1SC(C)(C)[C@@H]2C(=O)O,Potency,[15],inactive
same,Potency,[1],inactive
same,Potency,[7],inactive
same,activation,[8]; at 32.5 µM (top of the series),-4.31%
same,Potency,[9],inactive
same,Potency,Aromatase (Homo sapiens),inactive
same,Potency,[10],inactive
same,Potency,[2],inactive
same,Potency,[3],inactive
same,Potency,[12],inactive
same,Potency,[4],inactive
same,Potency,[5],inactive
same,Potency,[6],inactive
same,Potency,[14],inactive
CCOc1nc2cccc(C(=O)OC(C)OC(=O)OC3CCCCC3)c2n1Cc1ccc(-c2ccccc2-c2nn[nH]n2)cc1 (centres undefined),Potency,[9],inactive
same,Potency,Aromatase (Homo sapiens),48.5 µM (active)
same,Potency,[11],inactive
same,Potency,[4],9.76 µM (active)
same,Potency,[5],30.6 µM (active)
same,Potency,[6],13.8 µM (active)
Nc1nc2ccccc2n1Cc1ccc(F)cc1,Potency,[6],inactive
O=[N+]([O-])c1cc([N+](=O)[O-])c2ccc(S(=O)(=O)O)cc2c1O,Potency,[1],inactive
same,Potency,[9],54.2 µM (active)
same,Potency,[2],24.2 µM (active)
same,Potency,[4],inactive
same,Potency,[5],inactive
same,Potency,[6],inactive
